RmlCD inh 1536: blocks M. tuberculosis RmlC and RmlD coupled enzymes; RmlC+RmlD coupled enzyme assay, percent inhibition; primary screen in compound mixtures; inhibition, % at 3.6 µM; 160,000 compounds, 0.03% hits; AID 1533; in the data active = inhibition mostly above about 34%, no sharp cut-off
Target sequence (P9WH09 whole entry, looked up): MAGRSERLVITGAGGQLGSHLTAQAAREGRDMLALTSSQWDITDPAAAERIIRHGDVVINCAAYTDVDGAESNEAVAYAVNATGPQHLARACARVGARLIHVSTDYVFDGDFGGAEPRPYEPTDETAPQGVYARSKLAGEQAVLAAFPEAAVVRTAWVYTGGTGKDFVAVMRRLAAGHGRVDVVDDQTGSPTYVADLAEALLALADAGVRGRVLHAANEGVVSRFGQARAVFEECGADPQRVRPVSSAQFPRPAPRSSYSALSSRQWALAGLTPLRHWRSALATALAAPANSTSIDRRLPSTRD
Target sequence (P9WH11 whole entry, looked up): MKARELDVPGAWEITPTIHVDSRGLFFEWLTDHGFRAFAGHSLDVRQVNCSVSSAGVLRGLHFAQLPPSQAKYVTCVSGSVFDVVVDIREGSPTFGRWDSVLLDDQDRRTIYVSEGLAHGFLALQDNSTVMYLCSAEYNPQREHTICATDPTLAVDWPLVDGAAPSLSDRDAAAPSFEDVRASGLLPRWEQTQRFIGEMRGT
Large screens that a line does not name were inactive. This is one part of a sample in which hits are shown more often than they occur.

O=C(NCC1CCCO1)c1coc2nc3ccccc3nc12 (stereo unspecified)	none
CC(=O)Nc1ccc(Cc2nc3c([nH]2)c(=O)n(C)c(=O)n3C)cc1	none
COc1ccccc1-c1c(C)oc2c(CN3CCN(CCO)CC3)c(O)ccc2c1=O	RmlCD inh 1536 56.3
CNC(=O)c1cc2c(s1)-c1ccccc1CC2	RmlCD inh 1536 56.9
Cc1cc(=O)[nH]c(SCC(=O)OCc2ccccc2)c1C#N	none
COc1cccc(/C=N\NC(=O)c2ccc(Cn3cc(Br)c([N+](=O)[O-])n3)o2)c1O	none
CCCn1c2c(c(O)c(C(=O)Nc3nc4ccccc4s3)c1=O)CCCC2	none
CCCn1cnc2c(c1=O)c1nc3ccccc3nc1n2CCC1=CCCCC1	none
CC1CCN(CC(CS(=O)(=O)c2ccc([N+](=O)[O-])cc2)N2CCC(C)CC2)CC1 (stereo unspecified)	none
CCC(NC(=O)OC(C)(C)C)C(=O)Oc1ccc2c3c(c(=O)oc2c1)CCC3 (stereo unspecified)	none
Cc1nc2c(c(=O)n1CCC1=CCCCC1)c1nc3ccccc3nc1n2/N=C/c1ccccc1	RmlCD inh 1536 33.7
COCCOC(=O)c1c(NC(=O)CN2c3ccccc3CC2C)sc(C(N)=O)c1C (stereo unspecified)	none
CCN(CC)C(=O)COC(=O)c1cc(-c2ccco2)nc2ccccc12	none
CCOC(=O)C(=CNNc1ccccc1)C(=O)OCC	none
O=c1[nH]c(/C=C/c2ccc(Br)cc2)nc2c1cnn2-c1ccccc1	none
C=CCN1C(=O)/C(=C/c2ccc(OC(C)=O)c(OCC)c2[N+](=O)[O-])SC1=S	none
COc1ccc(-c2cc(C(F)F)n3ncc(C(=O)Nc4cccc(S(=O)(=O)N5CCOCC5)c4)c3n2)cc1	none
CC(C)CC(C(=O)Oc1ccc2c3c(c(=O)oc2c1)CCC3)N1C(=O)c2ccccc2C1=O (stereo unspecified)	RmlCD inh 1536 54.5
CC[C@@H](NS(=O)(=O)c1ccc(C)cc1)C(=O)Oc1ccc2c3c(c(=O)oc2c1)CCC3	RmlCD inh 1536 45.5
O=C(/C=C/c1ccccc1)NC(=S)Nc1ncccn1	none
COc1cccc(/C=C/c2nc3c(cnn3-c3ccccc3)c(=O)[nH]2)c1	RmlCD inh 1536 35.4
CNC(=O)c1cc(C)c(-c2ccccc2)s1	none
COc1ccccc1Oc1c(C)oc2c(CN3CCOCC3)c(O)ccc2c1=O	none
Cc1[nH]n(-c2ccccc2)c(=O)c1/C=N/NC(=O)C(C)C	none
COc1ccc(C(=O)N=S2CCN(C(=O)c3ccc(Cl)cc3)CC2)cc1	none
NS(=O)(=O)c1ccc(N2C(=O)C(=O)/C(=C(/O)c3ccccc3)C2c2ccc(Cl)cc2)cc1 (stereo unspecified)	none
CC(=O)c1ccc(NC(=S)NC(C)c2ccc(Cl)cc2Cl)cc1 (stereo unspecified)	none
Cc1nc2ccccc2c(=O)n1NC(=O)c1c(O)c2c(n(CC(C)C)c1=O)CCCC2	none
CCOC(=O)c1sc(NC(=O)c2ccccc2OCC)nc1C	none
O=C(CCc1nnc(-c2ccc3c(c2)OCO3)o1)N1CCC(c2ccc(F)cc2)C1 (stereo unspecified)	none
CCOCCCn1c(C)nc2c(c1=O)c1nc3ccccc3nc1n2CCC1=CCCCC1	none
O=C(Oc1ccc2c3c(c(=O)oc2c1)CCCC3)c1ccco1	none
COC(CNC(=O)c1ccc2nc(-c3ccccc3)c(-c3ccccc3)nc2c1)OC	none
CN1CCC(NC(=S)Nc2cccc([N+](=O)[O-])c2)CC1	none
CCNC(=O)c1cc2c(=O)n3cccc(C)c3nc2n(Cc2ccc(C)cc2)c1=N	RmlCD inh 1536 56.5
O=C(O)c1ccc(-c2nc3ccccc3[nH]2)cc1	RmlCD inh 1536 95.3
CC(C)Cn1c2c(c(O)c(C(=O)Nc3nc4ccccc4s3)c1=O)CCCC2	RmlCD inh 1536 82.1
CCc1ccc(-c2cn3nc(-c4ccccc4)cnc3n2)cc1	RmlCD inh 1536 70.3
Nc1ccc(-c2nc3ccccc3[nH]2)cc1	none
CCn1c2ccccc2c2cc(NC(=O)COC(=O)c3cc(Cl)c(N)cc3OC)ccc21	none
CCOC(=O)CNc1c(-c2ccc(F)cc2)nc2cnccn12	RmlCD inh 1536 50.8
CC1CCc2c(sc3ncn(N)c(=N)c23)C1 (stereo unspecified)	none
Fc1ccc(-c2nc3ccccc3[nH]2)cc1	none
NS(=O)(=O)c1cccc(NS(=O)(=O)c2cccc(C(F)(F)F)c2)c1	none
Cc1ccc2c(=O)[nH]c(Cc3ccccc3C(=O)O)nc2c1	none
O=C(NC(=S)N1CCCCC1)c1csc([N+](=O)[O-])c1	none
CC1Oc2ccccc2C=C1/C=N/Nc1ccc(C(=O)O)cc1 (stereo unspecified)	none
COC(CNC(=O)c1coc2nc3ccccc3nc12)OC	RmlCD inh 1536 73.9
Cc1c(Cl)sn(-c2ccc(Cl)cc2)c1=O	none
CC(C)c1ccc(N=C(N)N=C(N)N)cc1	none
COc1ccc(C2Nc3cc(OC)ccc3-n3cccc32)cc1 (stereo unspecified)	none
CCc1ccc(-c2cn3c(n2)SCC3)cc1	none
CCC(C)[C@H](NC(=O)N1CCC(C)CC1)C(=O)OC (stereo partly specified)	none
O=C(/C=C/Sc1ccc(C(F)(F)F)cn1)c1ccccc1	none
O=C(COC(=O)c1ccccn1)Nc1nc(-c2cccc([N+](=O)[O-])c2)cs1	none
CC(NCc1cc(Br)ccc1OCC(=O)NCc1ccccc1)c1ccccc1 (stereo unspecified)	none
COc1ccc(-c2nc3cnccn3c2Nc2ccc(C)cc2)cc1	none
O=C(Nc1ccc(NC(=O)C2CCCCC2)nc1)c1cccs1	none
Oc1c(/C=C/C=C/C=Nc2ccccc2)sc(=S)n1Cc1ccccc1	none
Fc1ccccc1COc1ccc2ccccc2c1CNc1nn[nH]n1	none
COc1ccc(CNC(=O)C2CCC(CNc3c(N4CCC(C)CC4)c(=O)c3=O)CC2)cc1 (stereo unspecified)	none
Cc1ccc(C(=O)CN2C(=O)C(=O)N(Cc3ccccc3)C2=O)cc1	none
COCCn1c(=N)c(C(=O)NCCc2ccc(OC)cc2)cc2c(=O)n3cccc(C)c3nc21	none
Cc1cccn2c(=O)c3cc(C(=O)NC(C)C)c(=N)n(Cc4ccncc4)c3nc12	none
Cc1ccc(S(=O)(=O)NC(CC(C)C)C(=O)Oc2ccc3c4c(c(=O)oc3c2)CCC4)cc1 (stereo unspecified)	none
O=C(N/N=C/c1ccc(F)c(F)c1)c1cc2c(s1)-c1ccccc1CC2	none
CSc1ccccc1NC(=O)c1cc(-c2cccnc2)nc2ccc(Br)cc12	none
COc1cccc(/C=N/n2nnc3c(cnn3-c3ccccc3)c2=O)c1	none
CC(=O)Nc1c(-c2ccc(F)cc2)nc2ccccn12	none
CC(C)c1nnc(NC(=O)CCC(=O)Nc2ccc3cn[nH]c3c2)s1	none
Clc1ccc(-c2cn3nc4c(nc3n2)CCCC4)cc1	none
O=C(NNC(=O)c1cc(-c2ccco2)nc2ccccc12)c1ccccc1	none
CCCCN1C(=S)SC(C)(C)C1/[N+]([O-])=C/c1ccc(S(=O)(=O)NC)cc1 (stereo unspecified)	none
COc1ccc(-c2c(C)oc3c(CN4CCN(CCO)CC4)c(O)ccc3c2=O)cc1OC	none
CC(C)Oc1ccc2c3c(c(=O)oc2c1)CCC3	none
Cc1nnc(SCC(=O)N(C)c2ccccc2)n1Cc1ccccc1	none
CNC(=O)COC(=O)c1cc(-c2ccco2)nc2ccccc12	RmlCD inh 1536 37.1
CCOC(=O)c1sc(Nc2nc3c(OC)cccc3s2)nc1C	RmlCD inh 1536 73.8
CCOC(=O)c1sc(Nc2ccc(F)cc2)nc1C	none
CC(C)CCN(C(=O)Cc1ccc(Cl)c(Cl)c1)c1c(N)n(Cc2ccccc2)c(=O)[nH]c1=O	none

From PubChem
